This experiment in a line: OPRM1-OPRD1 heterodimerization promoters, counter-screen for HTR5A agonist project, cell-based, luminescence (AID 504913). Particulars: U2OS counter-screen cells, complementation luminescence, 3 h; at 9.3 µM; active compounds read high. For orientation: The purpose of a counterscreen is to sort out artefacts and off-target activity.

Structures are written as SMILES. Some of the results follow. Unmarked numbers belong to inactive results. Rule as the data show it: active = activation above about 18%; inactive = the rest.

For the compound `CCCCCCCCCCCCn1ccc(=N)cc1`, the activation is 2.92%.

The record behind these values is PubChem BioAssay AID504913 (The Scripps Research Institute Molecular Screening Center, 2011).
